Assay [1] concerns the target Tumor susceptibility gene 101 protein (Homo sapiens) (UniProt Q99816). As to the kind of experiment: qHTS Assay for Iinhibitors of HIV-1 Budding by Blocking the Interaction of PTAP/TSG101: Hit Validation (AID 651600). For activity change, negative = inhibition: % is set by controls: 0 for no effect and ±100 for the full control effect. Note: nearly all actives have a fitted effect of over 70% in size. Note: potency is the fitted concentration of half-maximal effect. The method in brief:
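Compounds are added to the Tsg101 binding domain (10 uM final) in pH 7.5 HEPES buffer. FITC-PTAP peptide follows at 50 nM final. After 20 min at r.t., polarized FITC emission is measured.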
In general terms: qHTS replaces the single test concentration by a dilution series.

The target in assay [2] is Rap guanine nucleotide exchange factor 3 (Homo sapiens) (UniProt O95398). As to the kind of experiment: Confirmatory qHTS for antagonist of cAMP-regulated guanine nucleotide exchange factor 3 (EPAC1) (AID 1645880).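 For activity, negative = inhibition: plate controls were DMSO only for no effect and full effect of the ATA control for full effect.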 Note: nearly all actives have a fitted effect of over 55% in size. Note: potency is the fitted concentration of half-maximal effect. As to conditions: EPAC1 Rap1B-BODIPY-GDP exchange, fluorescence; activity, negative = inhibition: at 115 µM (top of the series). In a few lines: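 Released BODIPY-GDP fluoresces less than Rap1-bound BODIPY-GDP; the signal is followed at 480/540 nm at 5-min intervals over 30 min, after 5 min at room temperature. Reactions contain 100 nM EPAC1, 250 nM RAP1B-BODIPY-GDP and 50 uM GDP; results are normalized to ATA and DMSO.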
Rap guanine nucleotide exchange factor 3 (Homo sapiens), sequence (O95398 whole entry, looked up): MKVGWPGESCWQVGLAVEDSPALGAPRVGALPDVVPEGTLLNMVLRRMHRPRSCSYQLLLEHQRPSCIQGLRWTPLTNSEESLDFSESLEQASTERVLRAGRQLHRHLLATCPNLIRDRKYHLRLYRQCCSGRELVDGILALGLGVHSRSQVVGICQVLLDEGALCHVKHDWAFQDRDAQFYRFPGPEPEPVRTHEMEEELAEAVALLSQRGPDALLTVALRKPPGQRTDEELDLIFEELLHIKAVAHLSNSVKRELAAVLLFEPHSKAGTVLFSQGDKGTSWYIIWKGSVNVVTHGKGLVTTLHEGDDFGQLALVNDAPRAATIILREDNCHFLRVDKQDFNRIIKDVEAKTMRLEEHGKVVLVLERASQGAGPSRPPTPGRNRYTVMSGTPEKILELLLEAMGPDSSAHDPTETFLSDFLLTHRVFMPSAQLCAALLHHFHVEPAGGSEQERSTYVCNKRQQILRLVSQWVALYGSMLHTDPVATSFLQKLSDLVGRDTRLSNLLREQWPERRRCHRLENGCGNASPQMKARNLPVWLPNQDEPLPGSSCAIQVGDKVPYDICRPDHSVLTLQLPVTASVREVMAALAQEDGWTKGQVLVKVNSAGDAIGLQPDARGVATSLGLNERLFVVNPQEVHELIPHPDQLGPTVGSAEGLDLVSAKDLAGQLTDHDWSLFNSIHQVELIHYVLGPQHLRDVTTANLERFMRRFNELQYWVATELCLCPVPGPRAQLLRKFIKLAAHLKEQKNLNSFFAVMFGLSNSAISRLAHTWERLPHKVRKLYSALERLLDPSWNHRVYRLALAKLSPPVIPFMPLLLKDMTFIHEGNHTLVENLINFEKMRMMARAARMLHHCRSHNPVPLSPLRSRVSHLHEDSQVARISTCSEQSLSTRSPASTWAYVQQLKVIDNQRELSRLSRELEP

Assay [3] has as its target Rap guanine nucleotide exchange factor 4 (Homo sapiens) (UniProt Q8WZA2). The experiment in a line: Confirmatory qHTS for antagonist of cAMP-regulated guanine nucleotide exchange factor 4 (EPAC2) (AID 1645885). For activity change, negative = inhibition: % is set by controls: 0 for no effect and ±100 for the full control effect. Note: nearly all actives have a fitted effect of over 25% in size. Note: potency is the fitted concentration of half-maximal effect.
Assay [4] has as its target Rap guanine nucleotide exchange factor 3 (Homo sapiens) (UniProt O95398). The experiment in a line: Counterscreen qHTS for antagonist of cAMP-regulated guanine nucleotide exchange factor 3 (EPAC1) (AID 1645888). Note: % of control where 0% means no effect. In a few lines: (§1)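 Rap1B-BODIPY-GDP 250 nM + GDP 50 uM; cpds 7-pt, final 9.74 nM–152 uM (activator mode) or from 7.32 nM upwards (inhibitor mode); RT; FI 480/540 nm at 5 and 30 min, then ± cAMP, reread.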

Assay [5] has the same target. The experiment in a line: Counterscreen qHTS for agonist of cAMP-regulated guanine nucleotide exchange factor 3 (EPAC1) (AID 1645889). Note: nearly all actives have a fitted effect of over 40% in size. Note: potency is the fitted concentration of half-maximal effect. The method in brief: as §1
On the technique in general: The purpose of a counterscreen is to sort out artefacts and off-target activity.

Assay [6] has as its target Bifunctional 3'-5' exonuclease/ATP-dependent helicase WRN (Homo sapiens) (UniProt Q14191). The experiment in a line: qHTS for Inhibitors of WRN Helicase: Confirmatory Assay for Cherry-picked Compounds. (AID 720497). Note: potency is the fitted concentration of half-maximal effect; nearly all actives have a fitted effect of over 65% in size. As to conditions: WRN helicase DNA unwinding, fluorescence kinetic. In a few lines:
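Confirmatory retest of cherry-picked hits in 1536-well format. Enzyme (20 nM final) sat with compound for 15 min at room temperature before forked duplex substrate (100 nM) and ATP (2 mM) were added, and unwinding was followed kinetically by red fluorescence.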

Assay [7] can be described thus: qHTS for Inhibitors of WRN Helicase: Thiazole Orange DNA Binding Counterscreen (AID 720499).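 Note: drop in dye fluorescence marks compound binding to DNA; % is set by controls: 0 for no effect and ±100 for the full control effect; nearly all actives have a fitted effect of over 60% in size.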 In a few lines:
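Fluorescent ThO–DNA complex (100 nM dye, 50 nM unlabeled DNA) exposed to test compounds for 15 min at room temperature; emission at 530 nm after 480 nm excitation reports dye displacement.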

The target in assay [8] is RecQ-like DNA helicase BLM (Homo sapiens) (UniProt P54132). The experiment in a line: qHTS for Inhibitors of WRN Helicase: BLM Helicase Counterscreen for WRN Inhibitors (AID 720503). Note: potency is the fitted concentration of half-maximal effect; nearly all actives have a fitted effect of over 60% in size. The conditions noted are these: Recombinant BLM helicase DNA unwinding, red fluorescence. In a few lines:
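Steps: compounds added to 1 nM BLM in pH 8.0 Tris buffer with 2 mM MgCl2; 15 min room-temperature incubation; substrates added (100 nM DNA, 2 mM ATP final); discontinuous kinetic fluorescence measurement, reads spaced 15 min.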

The target of assay [9] is Lysosomal acid glucosylceramidase (Homo sapiens) (UniProt P04062). The experiment in a line: Glucocerebrosidase-p2 (AID 348; in the data active = potency below about 10 µM; note: potency is the fitted concentration of half-maximal effect). The conditions noted are these: purified GBA, blue fluorogenic substrate, 40 min. In a few lines:
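Normal human glucocerebrosidase (0.2 nM) with blue fluorogenic substrate (80 uM final) in citrate/phosphate pH 5.9 with 10mM sodium taurocholate, 0.01% tween-20; 40 min RT, NaOH/glycine stop; fluorescence Ex 365/Em 440; AC50 from a titration from 0.6 nM upwards.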

In assay [10] the target is Cytochrome P450 1A2 (Homo sapiens) (UniProt P05177). The experiment in a line: p450-cyp1a2 (AID 410; calls by dose curve; note: potency is the fitted concentration of half-maximal effect). The method in brief:
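O-Demethylation of luciferin 6' methyl ether by human CYP1A2 is monitored as luciferase luminescence. Substrate sits at Km (100uM); enzyme is 20nM. Values are scaled to 57 uM furafylline as maximal inhibition.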

A short description of assay [11]: Stat Signaling Pathway (AID 446; active = well fitted curve in either direction with a large enough effect, not every such curve was filed as active;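 note: ME-180 cervical cancer cells given 40 pM IL-6 alongside compound; SIE-controlled beta-lactamase reporter measured as 460/530 nm FRET emission ratio; % is set by controls: 0 for no effect and ±100 for the full control effect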). The method in brief: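 Overnight-plated ME-180 cells bearing a STAT Inducible Element beta-lactamase reporter; 5 h co-exposure to compound and 40 pM IL-6; values normalized to 300 pM IL-6 and 125 nM JAK inhibitor controls.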
Assay [12] concerns the target Cytochrome P450 3A4 (Homo sapiens) (UniProt P08684). As to the kind of experiment: qHTS Assay for Inhibitors and Substrates of Cytochrome P450 3A4 (AID 884). Note: potency is the fitted concentration of half-maximal effect; nearly all actives have a fitted effect of over 50% in size. The method in brief: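 Luminescent readout of luciferin produced by CYP3A4 (20 nM) dealkylation of Luciferin-PPXE, 25 uM (its KM). NADPH-driven reaction ran 60 min at RT after 10 min compound preincubation; data scaled to 57 uM ketoconazole as 100% inhibition.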

The target is the same in assay [13]. As to the kind of experiment: qHTS Assay for Activators of Cytochrome P450 3A4 (AID 885). Note: nearly all actives have a fitted effect of over 65% in size. The method in brief: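 Using 20nM recombinant human CYP3A4 in potassium phosphate (200mM), substrate Luciferin-PPXE at 25uM, luminescent luciferin detection followed a 60-min RT NADPH reaction; data scaled to 57 uM ketoconazole.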
Assay [14] deals with Cytochrome P450 2D6 (Homo sapiens) (UniProt P10635). The experiment in a line: qHTS Assay for Inhibitors and Substrates of Cytochrome P450 2D6 (AID 891). Note: potency is the fitted concentration of half-maximal effect; nearly all actives have a fitted effect of over 60% in size. The method in brief: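 Luminescent read-out of luciferin formed by 5 nM human CYP2D6 demethylating 30 uM Luciferin-ME EGE (Km level) over 60 min at room temperature after NADPH regeneration addition. Data normalized to full inhibition by 1.43 uM quinidine.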
Cytochrome P450 2D6 (Homo sapiens), sequence (P10635 whole entry, looked up): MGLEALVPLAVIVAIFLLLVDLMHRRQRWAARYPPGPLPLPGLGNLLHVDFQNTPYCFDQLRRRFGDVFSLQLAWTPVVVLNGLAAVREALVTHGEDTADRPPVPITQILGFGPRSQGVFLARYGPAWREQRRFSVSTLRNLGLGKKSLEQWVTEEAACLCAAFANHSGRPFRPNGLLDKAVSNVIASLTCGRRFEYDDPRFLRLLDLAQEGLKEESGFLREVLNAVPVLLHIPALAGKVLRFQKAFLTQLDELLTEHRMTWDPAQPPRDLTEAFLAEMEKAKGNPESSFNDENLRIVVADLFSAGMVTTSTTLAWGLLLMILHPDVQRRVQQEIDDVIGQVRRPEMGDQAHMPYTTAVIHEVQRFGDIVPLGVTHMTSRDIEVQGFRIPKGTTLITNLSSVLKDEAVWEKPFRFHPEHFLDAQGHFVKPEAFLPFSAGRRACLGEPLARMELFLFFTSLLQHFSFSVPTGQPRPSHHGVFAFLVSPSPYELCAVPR

The target of assay [15] is Dual specificity protein kinase CLK4 (Homo sapiens) (UniProt Q9HAZ1). As to the kind of experiment: qHTS Assay for Inhibitors of CDC-like Kinase 4 (ADP-FP Assay) (AID 1795).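 Note: recombinant human CLK4 phosphorylating RS repeat peptide at 1 µM ATP; % is set by controls: 0 for no effect and ±100 for the full control effect; nearly all actives have a fitted effect of over 60% in size.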 In a few lines: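 Clk4 6.25 nM; RS peptide 100 uM; ATP 1 uM; 25 mM Tris pH 7.5, 10 mM MgCl2; 1 h reaction. ADP detected via antibody/orange tracer FP displacement; TG003 positive control.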
Dual specificity protein kinase CLK4 (Homo sapiens), sequence (Q9HAZ1 whole entry, looked up): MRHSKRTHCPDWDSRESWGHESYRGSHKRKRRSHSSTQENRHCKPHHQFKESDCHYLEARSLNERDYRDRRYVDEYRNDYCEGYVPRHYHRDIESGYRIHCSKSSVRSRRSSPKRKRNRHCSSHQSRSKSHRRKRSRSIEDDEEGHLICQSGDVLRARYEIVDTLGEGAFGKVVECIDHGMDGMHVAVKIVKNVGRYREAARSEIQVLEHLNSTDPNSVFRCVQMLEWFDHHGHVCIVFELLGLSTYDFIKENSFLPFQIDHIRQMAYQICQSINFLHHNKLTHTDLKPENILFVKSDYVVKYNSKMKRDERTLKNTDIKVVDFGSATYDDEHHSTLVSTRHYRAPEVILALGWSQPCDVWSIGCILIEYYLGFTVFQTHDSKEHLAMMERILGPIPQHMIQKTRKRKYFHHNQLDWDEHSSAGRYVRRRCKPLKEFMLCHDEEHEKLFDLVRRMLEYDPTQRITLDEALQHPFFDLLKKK
Assay [16] addresses Flap endonuclease 1 (Homo sapiens) (UniProt P39748). As to the kind of experiment: qHTS Assay for the Inhibitors of FEN1: Confirmatory Assay for Cherry-picked Compounds (AID 720498). As to conditions: FEN1 flap cleavage, TAMRA/BHQ2 fluorogenic DNA substrate. The method in brief: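 Human FEN1 (10 nM reagent) was preincubated with compounds for 15 min at room temperature, then 50 nM final double-flap DNA substrate (5'-TAMRA flap, BHQ-2 quencher strand) was added. Fluorescence (ex 525/em 598 nm) was read at 0 and 15 min.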

The target of assay [17] is DNA polymerase kappa (Homo sapiens) (UniProt Q9UBT6). The experiment in a line: qHTS for Inhibitors of Polymerase Kappa: Confirmatory Assay for Cherry-picked Compounds (AID 720501). Note: potency is the fitted concentration of half-maximal effect. As to conditions: purified Pol-kappa, fluorescent strand-displacement substrate. In a few lines: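 Strand-displacement fluorescence read-out: TAMRA reporter released from a BHQ-2-quenched template, measured at 525/598 nm over a 10 min kinetic window. Substrate was 50 nM final; enzyme was 10 nM Pol-kappa, preincubated 15 min at room temperature with compound.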

SMILES strings stand for the structures. Values without a mark were called inactive. Records with an inconclusive call do not appear. The list shows a part of the results. Activity calls are given as the source filed them. Unless noted, calls come from the whole dose curve; as a rule, active = well fitted curve in the direction sought with a large enough effect; inconclusive = small, poorly fitted or top-dose-only effect, or another doubt; inactive = no such curve, though single readings can be large; an effect the other way counts as inactive or inconclusive.

Tumor susceptibility gene 101 protein (Homo sapiens), sequence (Q99816 whole entry, looked up, the tested form may be a part): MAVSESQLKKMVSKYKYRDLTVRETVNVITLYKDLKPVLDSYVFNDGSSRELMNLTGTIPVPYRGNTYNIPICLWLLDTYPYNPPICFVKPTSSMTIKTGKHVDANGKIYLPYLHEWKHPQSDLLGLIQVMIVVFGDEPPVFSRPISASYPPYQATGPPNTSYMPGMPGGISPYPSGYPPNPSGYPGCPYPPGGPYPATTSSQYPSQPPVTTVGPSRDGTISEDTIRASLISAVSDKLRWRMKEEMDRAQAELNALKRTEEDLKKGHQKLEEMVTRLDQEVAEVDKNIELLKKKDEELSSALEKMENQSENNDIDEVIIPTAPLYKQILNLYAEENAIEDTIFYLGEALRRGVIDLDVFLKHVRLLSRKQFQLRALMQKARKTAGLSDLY
Rap guanine nucleotide exchange factor 4 (Homo sapiens), sequence (Q8WZA2 whole entry, looked up): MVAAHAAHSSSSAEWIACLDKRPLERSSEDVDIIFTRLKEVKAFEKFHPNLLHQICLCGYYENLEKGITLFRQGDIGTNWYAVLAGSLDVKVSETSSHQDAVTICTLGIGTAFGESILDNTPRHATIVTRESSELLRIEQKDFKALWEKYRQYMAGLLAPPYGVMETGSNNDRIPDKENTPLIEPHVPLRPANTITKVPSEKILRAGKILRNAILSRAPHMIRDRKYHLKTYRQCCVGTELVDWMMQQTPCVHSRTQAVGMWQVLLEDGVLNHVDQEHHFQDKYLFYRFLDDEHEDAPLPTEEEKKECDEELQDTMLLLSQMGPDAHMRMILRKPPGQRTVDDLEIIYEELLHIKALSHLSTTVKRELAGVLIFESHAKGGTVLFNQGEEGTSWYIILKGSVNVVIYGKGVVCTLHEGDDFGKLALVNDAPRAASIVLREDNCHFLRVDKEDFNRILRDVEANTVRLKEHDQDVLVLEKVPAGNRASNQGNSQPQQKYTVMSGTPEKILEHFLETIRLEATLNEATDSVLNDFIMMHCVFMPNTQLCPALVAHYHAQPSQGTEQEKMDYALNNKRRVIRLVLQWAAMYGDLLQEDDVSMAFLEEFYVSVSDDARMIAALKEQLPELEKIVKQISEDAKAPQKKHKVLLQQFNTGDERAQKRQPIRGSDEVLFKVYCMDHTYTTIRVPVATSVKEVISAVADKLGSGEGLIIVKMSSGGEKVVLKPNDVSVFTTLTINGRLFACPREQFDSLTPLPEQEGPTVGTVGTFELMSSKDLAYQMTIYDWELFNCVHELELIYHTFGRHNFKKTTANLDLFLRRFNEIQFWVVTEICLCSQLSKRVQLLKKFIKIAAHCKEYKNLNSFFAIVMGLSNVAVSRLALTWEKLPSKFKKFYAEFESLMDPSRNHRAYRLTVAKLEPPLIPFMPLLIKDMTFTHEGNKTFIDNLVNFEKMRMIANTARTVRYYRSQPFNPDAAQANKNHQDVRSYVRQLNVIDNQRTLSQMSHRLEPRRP
Cytochrome P450 3A4 (Homo sapiens), sequence (P08684 whole entry, looked up): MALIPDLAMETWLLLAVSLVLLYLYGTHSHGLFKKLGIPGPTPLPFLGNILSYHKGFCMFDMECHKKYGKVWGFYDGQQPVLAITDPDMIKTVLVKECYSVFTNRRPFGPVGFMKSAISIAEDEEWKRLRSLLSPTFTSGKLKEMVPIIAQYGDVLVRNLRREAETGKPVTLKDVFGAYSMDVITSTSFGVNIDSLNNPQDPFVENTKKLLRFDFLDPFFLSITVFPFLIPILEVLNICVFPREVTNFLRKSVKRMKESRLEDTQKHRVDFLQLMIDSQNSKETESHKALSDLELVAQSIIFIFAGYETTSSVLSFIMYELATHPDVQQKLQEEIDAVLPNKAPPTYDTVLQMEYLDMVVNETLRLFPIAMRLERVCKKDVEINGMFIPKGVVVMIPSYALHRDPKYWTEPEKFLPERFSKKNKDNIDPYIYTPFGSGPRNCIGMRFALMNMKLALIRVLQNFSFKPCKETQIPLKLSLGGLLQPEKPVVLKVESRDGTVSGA
Lysosomal acid glucosylceramidase (Homo sapiens), sequence (P04062 whole entry, looked up): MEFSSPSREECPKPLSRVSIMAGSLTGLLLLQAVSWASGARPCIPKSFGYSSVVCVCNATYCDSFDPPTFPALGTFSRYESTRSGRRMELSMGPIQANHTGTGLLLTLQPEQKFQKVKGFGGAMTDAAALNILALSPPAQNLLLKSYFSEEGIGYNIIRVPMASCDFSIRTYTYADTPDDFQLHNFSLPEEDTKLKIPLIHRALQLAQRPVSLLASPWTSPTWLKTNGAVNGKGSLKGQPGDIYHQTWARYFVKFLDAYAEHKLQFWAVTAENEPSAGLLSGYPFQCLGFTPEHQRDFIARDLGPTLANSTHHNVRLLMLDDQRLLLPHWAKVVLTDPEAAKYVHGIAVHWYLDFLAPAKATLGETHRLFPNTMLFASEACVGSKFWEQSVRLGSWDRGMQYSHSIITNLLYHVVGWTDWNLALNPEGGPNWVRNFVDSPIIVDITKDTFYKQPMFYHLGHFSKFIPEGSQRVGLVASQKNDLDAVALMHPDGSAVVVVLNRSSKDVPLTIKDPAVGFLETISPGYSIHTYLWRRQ
Cytochrome P450 1A2 (Homo sapiens), sequence (P05177 whole entry, looked up): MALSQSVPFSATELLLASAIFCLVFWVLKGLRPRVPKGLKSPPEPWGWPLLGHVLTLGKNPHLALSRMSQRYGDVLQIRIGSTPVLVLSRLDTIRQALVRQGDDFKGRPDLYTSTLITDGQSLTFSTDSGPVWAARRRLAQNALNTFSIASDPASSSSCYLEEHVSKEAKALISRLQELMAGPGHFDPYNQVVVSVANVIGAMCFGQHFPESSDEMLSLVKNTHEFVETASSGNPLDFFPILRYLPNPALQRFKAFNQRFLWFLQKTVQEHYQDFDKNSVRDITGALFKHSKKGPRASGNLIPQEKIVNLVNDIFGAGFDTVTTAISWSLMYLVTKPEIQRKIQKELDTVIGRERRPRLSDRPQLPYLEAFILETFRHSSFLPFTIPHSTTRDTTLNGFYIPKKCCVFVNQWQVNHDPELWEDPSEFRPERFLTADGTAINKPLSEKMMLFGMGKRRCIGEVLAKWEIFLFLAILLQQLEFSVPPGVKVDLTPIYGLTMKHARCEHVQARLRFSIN

For the molecule `O=C(O)c1cc(Cl)ccc1-c1ccc(/C=C/c2cc(C(F)(F)F)[nH]c(=O)n2)o1`, the Potency result in [1], in [2] and in assay [3] was “inactive” each time. In addition, the activity change, negative = inhibition in [4] was 144% [at 30.8 µM]. For the same molecule, the Potency in [5] is 12.6 µM (active).

As for `CC(C)CCN1C(=O)c2cccc3c(N)ccc(c23)C1=O`, the Potency in assay [1] was 16.3 µM (active); in assay [5], 12.6 µM (active). Also, the Potency entry in assay [2] and in [3] was “inactive” throughout. In assay [4], the activity change, negative = inhibition was 154% [at 30.8 µM].

`CCOc1ccc(C(=O)CCc2nc3ccccc3s2)cc1`: the Potency result in [2] was “inactive”. The activity change, negative = inhibition in assay [4] is -7.41% [at 30.8 µM].

For the molecule `O=C1CCN2C=Nc3cccc4ccc1c2c34`, the Potency in assay [1] was 6.51 µM (active); in [5] it was 11.2 µM (active). The Potency entry in [2] and in [3] was “inactive” in each case. Also, the activity change, negative = inhibition in assay [4] is 142% [at 30.8 µM].

Consider `COc1cccc(/C=N/NC(=O)c2[nH]nc3c2CCc2ccccc2-3)c1O`, for which the Potency in [6] is 21.5 µM (active); in assay [8] it was 6.81 µM (active); in assay [2], 33.8 µM (active). In addition, the call in assay [7] was inactive. Besides, the Potency entry in assay [3] and in assay [4] was “inactive” in each case.

On to `CCNc1ncc2nc(-c3cccs3)c(=O)n(CCC#N)c2n1`, for which the Potency in [9] is more than 11.4 µM; in assay [10] it was 3.16 µM (active); in assay [12], 6.31 µM (active); in assay [14], 1.26 µM (active). The call in [11] and in assay [13] was inactive. Also, the Potency result in assay [15], in assay [2] and in assay [3] was “inactive” in each case.

Consider `Cn1ccc(=Nc2ccc(NC(=O)c3ccc(N=c4ccn(C)c5ccc([N+](=O)[O-])cc45)cc3)cc2)cc1`, for which the Potency in assay [16] is 9.53 µM (active); in assay [17] it was 4.23 µM (active); in assay [2] it was 42.6 µM (active); in assay [3] it was 16.9 µM (active). Besides, the Potency result in assay [4] was “inactive”.

For the molecule `c1ccc(-c2cnn3c(-c4ccccc4)c(-c4ccccc4)nc3n2)cc1`, the Potency result in assay [1], in assay [2], in assay [3] and in assay [4] was “inactive” throughout.

Turning to `c1ccc(Oc2nc(-c3cccnc3)nc3ccccc23)cc1`, the Potency result in assay [2] and in [4] was “inactive” in each case.

For the molecule `CC(C)(C)C1COc2ccccc2N1C(=O)c1ccccc1Cl` (configuration not stated), the Potency entry in assay [2] and in assay [5] was “inactive” in each case. Further, the Potency in assay [3] was 30.1 µM (active).

For `Cc1ccc2oc(=O)n(Cc3ccc(OC(C)C)cc3)c2c1`, the Potency entry in assay [2] and in assay [4] was “inactive” throughout.

As to `CCCCn1nnnc1C(c1cc2ccccc2o1)N1CCCCC1` (configuration not stated), the Potency entry in [2] and in assay [4] was “inactive” in each case.

With `O=[N+]([O-])/C=C/c1cn(Cc2ccc(Cl)cc2)c2ccccc12`, the Potency result in assay [2] and in assay [4] was “inactive” in each case.
